HSF-1 act: HSF-1 activators, primary screen, NIH3T3-HGL cells, MG132 stress, luminescence, single point. NIH3T3-HGL HSF-1 luciferase reporter, 8 h; 100% = twice DMSO control signal. activation, % at 9 µM. actives 1.7% (n = 300,000);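 active means mean replicate activation of at least 50% with a set share of replicates each reaching 50%; inconclusive means only one of those two conditions met; inactive means mean below 50% and too few replicates reaching it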
HSF1 inh: HSF1 inhibitors in luciferase reporter cells, primary screen, cell-based, NIH3T3, luminescence; NIH3T3-HGL HSE-luciferase, MG132-induced, luminescence 8 h; hits give low values; activity change, negative = inhibition, % at 7.5 µM (by protocol); actives 0.77% (n = 300,000); AID 2098, 2009;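 active means more than half of replicate wells show activity change below -50%, luminescence cut by over half; inconclusive means some wells, but at most half, below -50%; inactive means no replicate well below -50%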;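 further: luciferase reports HSF-1 transcriptional activity via heat shock element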
AHR act: AHR activators, primary screen, cell-based, luminescence, luciferase reporter, human; actives 2.5% (n = 320,000); activation, % at 5 µM; Aryl hydrocarbon receptor (Homo sapiens), P35869; AHR-responsive luciferase reporter cells; in the data active means activation above about 47%
Target sequence (P35869 whole entry, looked up): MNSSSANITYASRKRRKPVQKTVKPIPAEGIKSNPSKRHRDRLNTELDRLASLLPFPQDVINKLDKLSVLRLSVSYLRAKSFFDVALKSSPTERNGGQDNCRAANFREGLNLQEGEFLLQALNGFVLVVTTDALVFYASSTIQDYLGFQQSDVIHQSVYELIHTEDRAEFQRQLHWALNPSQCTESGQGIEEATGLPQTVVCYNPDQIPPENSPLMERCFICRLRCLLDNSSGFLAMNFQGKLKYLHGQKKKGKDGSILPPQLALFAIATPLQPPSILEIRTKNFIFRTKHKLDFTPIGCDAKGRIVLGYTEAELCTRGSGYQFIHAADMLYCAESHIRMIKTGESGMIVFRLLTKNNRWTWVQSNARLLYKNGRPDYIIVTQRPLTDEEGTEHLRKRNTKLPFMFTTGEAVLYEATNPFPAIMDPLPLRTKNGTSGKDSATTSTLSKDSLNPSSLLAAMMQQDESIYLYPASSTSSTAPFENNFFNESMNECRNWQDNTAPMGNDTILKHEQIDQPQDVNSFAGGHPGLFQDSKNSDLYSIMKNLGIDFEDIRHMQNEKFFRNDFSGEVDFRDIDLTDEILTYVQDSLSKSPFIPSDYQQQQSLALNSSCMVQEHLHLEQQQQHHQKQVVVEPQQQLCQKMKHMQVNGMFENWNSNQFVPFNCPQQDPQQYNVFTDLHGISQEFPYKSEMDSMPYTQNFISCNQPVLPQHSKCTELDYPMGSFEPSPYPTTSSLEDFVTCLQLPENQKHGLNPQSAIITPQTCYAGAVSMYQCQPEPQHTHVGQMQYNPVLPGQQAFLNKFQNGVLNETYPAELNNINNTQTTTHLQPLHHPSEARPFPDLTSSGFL
FXN GAA850 act: FXN promoter activators, primary screen, cell-based, luciferase luminescence, HEK293 lucGAA850 | HEK293 lucGAA850 FXN promoter luciferase reporter, 24 h; percent of 10 µM SAHA response | activation, % at 6 µM | actives 0.56% (n = 360,000);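 active means activation above the average of all compounds screened plus 3 SD, cutoff fixed separately per campaign, cut at about 7.5% in these data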
Of the large screens only hits and unclear results are named; the others gave an inactive call. In the library only some 4.6% were active in any assay of this set; here they are far more common.

Cc1nc2ccccc2c2oc(C(=O)NCc3ccccn3)cc12	HSF-1 act 52
CN1CC(=O)N(CC(=O)Nc2ccc(SC(F)F)cc2)C1=O	none
CCCC1=Nc2cc(C(=O)NCCCN3CCN(C)CC3)ccc2Sc2ccccc21	HSF1 inh -50.5
Cc1nn(C(=O)c2ccco2)c(C)c1Br	none
NC(=Nc1nc(-c2ccccn2)cc2ccccc12)c1ccccn1	HSF-1 act 57, HSF1 inh 57 (no result: AHR act)
Cc1nn(-c2ccccc2)c(/N=C/c2ccc(O)cc2)c1-c1ccccc1	HSF-1 act 56
COc1ccc(-c2nc3cc([N+](=O)[O-])ccc3o2)cc1	HSF-1 act 59
Cc1ccc(NC(=O)Cn2nc(C)cc2C)cc1	none
Cc1ccsc1-c1cc2nc(NCCCN(C)C)n(C)c(=O)c2s1	none (no result: HSF-1 act, HSF1 inh, AHR act)
CC1Cc2c([nH]c3ccccc23)C2c3ccccc3CN12 (centres undefined)	AHR act 57
CCOc1ccc(N(C)S(=O)(=O)c2ccc3[nH]cc(C(=O)NCCCOC)c(=O)c3c2)cc1	AHR act 47.8
CCOC(=O)C1C(=O)CC(C)(O)C(C(=O)OCC)C1c1cccs1 (centres undefined)	none
Cc1nn(Cc2ccc(F)cc2)c(Cl)c1/C=N/NC(=O)c1ccccc1	none
S=C(NCCC(c1ccccc1)c1ccccc1)Nc1ccc(Cl)cc1	HSF-1 act 54
O=C(NCCc1ccccc1)c1ccc(=O)oc1	none
COc1ccc(Nc2oc(-c3ccc(OC)cc3)nc2C#N)cc1	HSF-1 act 68
CCOC(=O)c1ccc(N=c2sc(C(=O)OC)cc(=O)n2-c2ccc(C(=O)OCC)cc2)cc1	HSF-1 act 105
O=C(c1ccc(F)cc1)C(CN1CCOCC1)c1ccccc1 (centres undefined)	none
Cc1cc(=O)nc2c3ccccc3n(CC(=O)NC3CCCCC3)n12	none
Cn1nc(C(F)(F)F)c(C(=O)Nc2ccc(C(F)(F)F)cc2)c1Cl	none
COc1ccc(/C=C/C(=O)Nc2cc(C)nn2-c2nc3ccccc3[nH]2)cc1	HSF-1 act 189.6
Cc1ccc(CSC2=Nc3ccccc3C3=NC(CC(=O)NCc4ccco4)C(=O)N23)cc1 (centres undefined)	none
COc1ccc(Cl)cc1NC(=O)COC(=O)C1=NNC(=O)CC1	none (no result: HSF-1 act, HSF1 inh)
CC1CCN(C(c2nnnn2CCc2ccccc2)C(C)C)CC1 (centres undefined)	none
COc1ccc(CCNC(=O)[C@@H](NC(=O)N2CC(=O)Nc3ccccc32)C(C)C)cc1OC	none
CCOc1cc(/C=C\c2[nH]c(=O)[nH]c(=O)c2[N+](=O)[O-])ccc1OC(C)CC (centres undefined)	HSF-1 act 64 (no result: FXN GAA850 act)
COc1ccc(C=C2OC(=O)C(C(C)=O)=C2O)cc1	none (no result: HSF-1 act, HSF1 inh, AHR act)
Clc1ccc(-c2csc(N3CCOCC3)n2)cc1	HSF-1 act 53 (no result: AHR act)
O=C(N/N=C/c1c[nH]c2ccc(Br)cc12)c1ccncc1	AHR act 74
C=CCSc1nc2ccccc2n1C(=O)/C=C/c1cc(OC)c(OC)c(OC)c1	HSF1 inh -64
COc1ccc(-c2nc(N/N=C(\C)c3ccc(O)cc3)c3ccccc3n2)cc1	AHR act 49
CN(CCc1cnn(C)c1)Cc1cn[nH]c1-c1ccc(-c2ccccc2)cc1	none
Nc1ccc(CNC(=O)OCC2c3ccccc3-c3ccccc32)cc1	AHR act 55
c1ccc2nc(-c3ccc(N4CCOCC4)cc3)ccc2c1	none
COC(=O)c1ccccc1NC(=O)C(C)Oc1ccccc1 (centres undefined)	none (no result: HSF-1 act, HSF1 inh)
CN(C)c1ccc(NC(=O)CSc2nnc(-c3cnccn3)n2C)cc1	AHR act 51.0
CCN1CCN(c2c(C=O)c(Cl)nc3ccc(OC)cc23)CC1	none
O=C1c2ccccc2C(Nc2ccc3c(c2)OCCO3)N1Cc1ccc2c(c1)OCO2 (centres undefined)	HSF1 inh -64
COc1ccc(Br)cc1S(=O)(=O)Nc1ncccc1C	HSF1 inh -88
CNC(=O)c1ncnnc1N(C)C(=O)NCc1ccccc1	none
COc1ccc(-c2cc(-c3c(O)c(OC)c4occc4c3OC)[nH]n2)cc1	AHR act 69
COCc1cc(C)nc(Nc2ccccc2OC)c1C#N	AHR act 52
Cc1ccc(SCCC(=O)N2CCC(C)CC2)cc1	HSF-1 act 58.2
Cc1ccc(-n2cc(CNCCN3CCOC3=O)c(-c3cccc(C)c3)n2)cc1	HSF-1 act 69
COc1ccc(-c2csc(NC(=O)CSCC(=O)Nc3cc(C)on3)n2)c(OC)c1	none
CCCCC(CC)CNC(=O)c1[nH]c(C)c(C(C)=O)c1C (centres undefined)	none
Cc1cc(C)c(S(=O)(=O)Nc2ccc(N(C)C)cc2)c(C)c1-n1cnnn1	HSF1 inh -65
C/C(=N\NC(=O)c1c(Cl)c(C)nn1C)c1ccc(NC(=O)C2CCC2)cc1	none
Cc1ccc(C2=Nc3ccccc3N=C(C(Cl)Cl)C2)cc1	HSF-1 act 93
Fc1ccc(NC(=S)Nc2nccs2)cc1	HSF-1 act 64
Oc1ccc(/C=N/Nc2ccc(C(F)(F)F)cn2)cc1	HSF-1 act 86
COC(=O)CCc1ccc(O)cc1	none
CN(C)c1ccc(N=Nc2nc3ccccc3n2C)cc1	HSF1 inh -83.1
CCOC(=O)c1c(C)nsc1NC(=O)C1(C)CCN1C(=O)CC (centres undefined)	none (no result: HSF-1 act, HSF1 inh, AHR act)
CCCOc1ccc(F)cc1-c1cc(C(=O)NCc2ccccc2)[nH]n1	none (no result: HSF-1 act, HSF1 inh, AHR act)
COc1cc(/C=C(\C#N)C(=O)NC2CCCCC2C)ccc1OS(=O)(=O)c1ccc(C)cc1 (centres undefined)	HSF-1 act 64.1
COc1ccc(NC(=S)NNC(=O)c2ccccc2OC(F)F)cc1	AHR act 117.7
O=C(O)c1cccnc1Sc1ccccc1	HSF-1 act 72
CCN(CC)C(=O)CN1C(=O)/C(=C/c2ccccc2)SC1=S	HSF1 inh -57.5
Cn1c(=O)c(-c2ccccc2)nc2ccccc21	AHR act 55
Cc1cccc(NC(=O)COc2ccc(Br)cc2)n1	AHR act 78
Cc1cc(C(=O)NC(C)c2ccc3c(c2)OCO3)cs1 (centres undefined)	none
Cc1c(C(=O)N2CCCC2)c(S(=O)(=O)N2CCN(c3ccccc3F)CC2)c(C)n1C	none
CC(C)c1ccc(/C=N/n2nnnc2Nc2ccccc2)cc1	HSF-1 act 55
CCn1c(=N)n(CC(=O)c2cccc([N+](=O)[O-])c2)c2ccccc21	none
O=C(Nc1ccc(N2CCOCC2)cc1)c1ccc([N+](=O)[O-])o1	HSF-1 act 146
C/C(=N\Nc1nc(C)cc(-c2ccccc2)n1)c1cccc(N)c1	AHR act 49
